Screening data deposited in PubChem by National Center for Advancing Translational Sciences (NCATS).
Tau fibril FP: qHTS for Inhibitors of Tau Fibril Formation, Fluorescence Polarization | 0.39% of 280,000 active | Microtubule-associated protein tau (Homo sapiens), P10636 | Potency, µM (series often up to 57.7 µM), actives largely listed as inhibitors | K18 P301L tau heparin fibrillization, Alexa594 FP, 6 h; also: nearly all actives have a fitted effect of over 55% in size
Target sequence (P10636 561-689 P618L limits assumed): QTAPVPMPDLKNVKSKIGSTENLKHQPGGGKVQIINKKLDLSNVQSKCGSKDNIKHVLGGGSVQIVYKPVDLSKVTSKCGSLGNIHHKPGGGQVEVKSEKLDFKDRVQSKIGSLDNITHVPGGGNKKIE
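Recombinant K18 P301L […], labeled with Alexa 594 at 0.24 uM over 15 uM unlabeled; heparin inducer 20 uM final; 37 C, 6 hr; FP endpoint.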
Tau fluor counter: Counterscreen qHTS for Inhibitors of Tau Fibril Formation, Fluorescence Polarization. 0.93% of 280,000 active. tau K18 P301L Alexa594 fluorescence, heparin fibrillization. Potency, µM (doses to about 57.7 µM). AID 1463, 2008; also: nearly all actives have a fitted effect of over 55% in size
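Human K18 P301L tau (15 uM unlabeled plus 0.24 uM Alexa 594-labeled, final) in 100 mM sodium acetate pH 7 was mixed with compound and 20 uM heparin and incubated 6 hr at 37 C.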
Tau fibril ThT: qHTS for Inhibitors of Tau Fibril Formation, Thioflavin T Binding; 2.1% of 270,000 active; Potency, µM (highest dose often 57.4 µM), usual class: inhibitors; recombinant tau K18 P301L (four-repeat tau fragment), heparin-induced fibrillization, ThT fluorescence; Microtubule-associated protein tau (Homo sapiens), P10636; AID 1460, 2008; also: nearly all actives have a fitted effect of over 55% in size
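Recombinant human tau K18 fragment […] carrying P301L, 15 uM unlabeled plus 0.24 uM Alexa 594-labeled, was fibrillized with 20 uM heparin in 100 mM sodium acetate pH 7 for 6 hr at 37 C; 30 uM ThT fluorescence read after 1 hr.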
USP1 inh: Inhibitors of USP1/UAF1: Primary Screen; Ubiquitin carboxyl-terminal hydrolase 1 (Homo sapiens), O94782; recombinant USP1/UAF1, Ub-Rhodamine cleavage fluorescence; Potency, µM (highest dose often 57.1 µM), hits mostly inhibitors; 0.23% of 390,000 active; also: nearly all actives have a fitted effect of over 60% in size
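USP1/UAF1 complex at 1 nM was preincubated with compound for 15 min at room temperature, then Ub-Rho substrate (150nM final) was added. Fluorescence (480/540 nm) was read kinetically, 6 reads every 60 seconds.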
FBPA coupling cs: qHTS Assay for Inhibitors of Fructose-1,6-bisphosphate Aldolase from Giardia Lamblia: Coupling assay counterscreen | activity change, negative = inhibition, % at 58.2 µM, hits read low | AID 2472, 2010 | coupling enzyme system counterscreen, AmpLite Red fluorescence | 0.67% of 290,000 active; in the data active = activity change below about -30%
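First, compound is pin-transferred into glyceraldehyde-3-phosphate coupling-enzyme reagent at 57.5 uM final and held 10 min at RT. Next, substrate, coupling system and AmpLite Red are added. After 20 min RT, fluorescence (525/598 nm) is read.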
Numbers stand for hits; . = inactive; ? = inconclusive; / = no result given; [ ] = another dose, or the depositor's remark. Rows were chosen to be rich in hits. Some 2.3% of all compounds tested hit in one or more screens of this group. Unless noted, calls follow the shape of the dose curve; as a rule, active = well fitted curve in the direction sought with a large enough effect; inconclusive = small, poorly fitted or top-dose-only effect, or another doubt; inactive = no such curve, though single readings can be large; an effect the other way counts as inactive or inconclusive.

SMILES | Tau fibril FP | Tau fluor counter | Tau fibril ThT | USP1 inh | FBPA coupling cs
COc1ccccc1CNC(=O)c1cccn1-c1nnc(N2CCCCC2)s1 | . | . | . | ? | /
Cc1ccc(O)c(N=CC2=C(O)c3ccccc3C2=O)c1 | ? | ? | 25µM | ? | .
CCN(CC)c1cc(C)c2cc(NC(=O)c3cccc(OC)c3OC)ccc2n1 | . | ? | ? | ? | /
Cc1cc2c(NC(=O)CC(C)(C)CC(=O)O)cccc2nn1 | . | . | / | ? | -36
CCC(C(=O)N1CCN(c2cc(Cl)ccc2C)CC1)n1nc(C)c2sc3ccccc3c2c1=O (stereo not drawn) | . | . | . | . | /
Cc1ccc(O)c(C(=O)c2cc(C#N)c(=O)n(-c3nccs3)c2)c1 | . | ? | ? | 18µM | .
Cc1ccc(C2NC(=O)c3c(sc(C)c3C)N2)c(O)c1 (stereo not drawn) | . | ? | ? | . | .
Cc1ccc2nc(N/N=C/c3ccco3)cc(C)c2c1 | . | ? | 18µM | . | .
COc1cccc(N2CCN(c3ncnc4c3[nH]c3ccccc34)CC2C)c1 (stereo not drawn) | ? | 14.1µM[quencher] | ? | / | .
N#CC1=C(S)N(c2ccc(F)cc2)C2(CCCCC2)NC1=O | 28µM | . | 32µM | . | .
CCOc1cc2c(C#N)c(N(CC)CC)nc(N)c2c(N)n1 | / | / | / | . | /
CCOC(=O)N1CCc2c(sc3c2C(=O)NC(c2ccc(N(C)C)cc2)N3)C1 (stereo not drawn) | . | . | 0.89µM | ? | /
CCS(=O)(=O)NCCc1sc2nc(-c3ccc(OC)cc3)nn2c1C | . | . | . | . | /
CCOC(=O)c1c(C)c(C(=O)NCc2ccc(Cl)cc2)c(C)n1CC | . | . | . | . | /
CCCCN(C)C(=O)CSc1nc2ccccc2nc1Cc1ccc(C)cc1 | . | . | . | ? | /
Cc1ccc(S(=O)(=O)NCCC(=O)Nc2ccc(Cl)c(Cl)c2)cc1C | 14µM | ? | . | . | .
CN1CC=C2C(C#N)=C(N)C(C#N)(C#N)[C@H](c3cccs3)[C@H]2C1 | ? | . | ? | ? | .
COc1cccc(-c2cc(=O)c3ccccc3o2)c1N | . | ? | 16µM | / | .
CC(C)n1c(=O)[nH][nH]c1=S | ? | . | 28µM | . | .
CCOc1ccc(N2C(=O)CNC2=S)cc1 | . | . | . | . | .
CC(=O)c1c(C)oc2c(Br)cc(NS(=O)(=O)c3ccc(Br)cc3)cc12 | . | . | . | . | /
Cc1c(-c2nc(-c3ccc4c(c3)[nH]c(=O)n4C)no2)cccc1[N+](=O)[O-] | . | . | . | . | /
O=C(C[n+]1ccc(C(=O)N/N=C/c2ccc(OCc3ccccc3)cc2)cc1)c1ccccc1 | . | ? | 6.3µM | . | .
CC(=O)Nc1ccc(NC(=O)/C=C/c2ccccc2)cc1 | . | . | . | . | .
COc1cc(-c2nc3nc[nH]n3c2Nc2ccc(C(C)C)cc2)ccc1O | ? | ? | 25.1µM | ? | /
SMILES | Tau fibril FP | Tau fluor counter | Tau fibril ThT | USP1 inh | FBPA coupling cs
N#C/C(=N\Nc1ccc(Cl)cc1)C(N)=S | . | . | / | . | .
O=C1CCC=C1C(O)c1ccc2c(c1)OCO2 (stereo not drawn) | . | . | . | / | .
CCc1ccc(NC(=O)Cn2ncc3c(C)n(Cc4cccc(Cl)c4)c(C)c3c2=O)cc1 | . | . | . | ? | /
COc1ccc(OC)c(/C=N/NC(=O)c2cc[n+](CC(=O)c3ccccc3)cc2)c1 | . | ? | 11µM | . | .
O=[N+]([O-])c1ccc(-c2nc(-c3cccs3)c(-c3cccs3)[nH]2)cc1 | ? | 7.9µM[quencher] | 5.6µM | . | .
C=C(C)CN=C1SC(C(=O)Nc2sc3c(c2C(=O)OC)CCC3)C(N)=C1C(N)=O (stereo not drawn) | . | ? | ? | . | .
Cc1nc2ccn(Cc3cccs3)c(=O)c2cc1C(=O)Nc1ccccc1 | . | . | . | . | /
COc1ccc(N2CCC(CNC(=S)Nc3c(C)cc(C)cc3C)C2)cc1 (stereo not drawn) | . | . | ? | . | .
CC1(C)Cc2ccccc2C2=C(C(=O)N3CCCCCC3)C(=O)C(=O)N21 | . | . | . | . | -42
Cc1nn(CCC(=O)Nc2ccccc2Br)c(=O)c2nn(-c3ccccc3)c(C)c12 | . | . | . | . | /
O=CN/N=C/c1c(O)ccc2ccccc12 | . | . | . | . | .
